Reference: PubChem BioAssay AID2058 (Sanford-Burnham Center for Chemical Genomics, 2009)
In all, about 290,000 compounds went through this assay and about 150 (0.052%) were called active.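 Rule for the calls: active = inhibition of at least 50% with at least 30 cells and total cytoplasm GFP at most 10,000,000; inconclusive = under 30 cells or total GFP of 10,000,000 plus; inactive = the rest.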 The full list was thinned out, with actives kept by preference. Measured potencies and affinities stand elsewhere.

The compounds below were run against G-protein coupled receptor 35 (Homo sapiens) (UniProt Q9HC97) (assay: inhibition of zaprinast-stimulated GPR35 beta-arrestin translocation – imaging, U2OS, beta-arrestin-GFP, zaprinast agonist, primary screen (AID 2058)). Details: zaprinast antagonism, at 10 µM, active compounds read high.
Chain of G-protein coupled receptor 35 (Homo sapiens) (Q9HC97 whole entry, looked up): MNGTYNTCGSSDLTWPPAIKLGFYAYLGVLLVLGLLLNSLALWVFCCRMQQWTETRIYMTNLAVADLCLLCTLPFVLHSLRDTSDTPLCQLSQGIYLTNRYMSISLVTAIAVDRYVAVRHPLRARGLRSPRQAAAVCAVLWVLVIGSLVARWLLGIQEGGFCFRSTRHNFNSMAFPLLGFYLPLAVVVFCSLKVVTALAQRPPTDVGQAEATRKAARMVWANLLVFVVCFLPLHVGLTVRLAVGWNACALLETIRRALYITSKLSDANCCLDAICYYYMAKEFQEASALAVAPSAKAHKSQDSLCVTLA
With `COC(=O)Cn1c(C)c(/C=C/c2cc[n+](C)cc2)c2ccccc21` the inhibition was 17.9% (inactive). `COc1cc(-c2nc(Cc3c(F)cccc3Cl)no2)cc(OC)c1OC` was tested, and the inhibition was 7.3% (inactive). For `CCN(CC)S(=O)(=O)c1ccc(Cl)c(NC(=O)c2cc(Cl)ccc2Cl)c1`, the inhibition was 7.1% (inactive). `O=C(c1cc(-c2ccccc2Cl)nc2ccccc12)N1CCOCC1` was tested, and the inhibition was 10.1% (inactive). In the case of `O=C(CCN1C(=O)S/C(=C/c2ccccc2)C1=O)Nc1ccc(C(=O)O)c(O)c1`, the inhibition is reported as 13.4% (inactive). In the case of `COc1ccc(/C=C2/S/C(=N/N=C3\CC4CCC3(C)C4(C)C)NC2=O)cc1` (configuration not stated), the inhibition is reported as 1.4% (inactive). `O=C(CCCN1C(=O)S/C(=C\C=C\c2ccccc2)C1=O)Nc1ccc(O)cc1` was tested, and the inhibition was 18.5% (inactive). `O=C(Nc1ccc(C2=NCCN2)cc1)c1ccc(C(=O)Nc2ccc(C3=NCCN3)cc2)c([N+](=O)[O-])c1` was tested, and the inhibition was -3.6% (inactive). For `CCN(C(=O)C(C)OC(=O)C1C(C(=O)OC)=C(C)NC(C)=C1C(=O)OC)c1ccccc1` (configuration not stated), the inhibition was -20.3% (inactive). In the case of `O=C(NCCN1CCN(c2ccccc2)CC1)C1CCN(S(=O)(=O)N2CCOCC2)CC1`, the inhibition is reported as 17.1% (inactive). With `CC(C)CC(NS(=O)(=O)OCC(Cl)(Cl)Cl)c1ccccc1` (configuration not stated) the inhibition was 6.5% (inactive). With `Cc1ccc(CNC(=O)CSc2nc3ccsc3c(=O)n2Cc2ccc(C(=O)O)cc2)cc1` the inhibition was -4.6% (inactive). With `CCCCOC(=O)c1ccc(NC(=O)c2cc(Cl)c(Cl)cc2C(=O)O)cc1` the inhibition was -5.9% (inactive). For `N=C1/C(=C\c2ccc(-c3ccc(C(=O)O)cc3)o2)C(=O)N=C2SC=C(c3ccccc3)N12`, the inhibition was 43% (inactive). In the case of `CN(C)c1ccc(/C=C/C(=O)c2ccccc2O)cc1`, the inhibition is reported as 21.4% (inactive). With `COc1ccc(S(=O)(=O)N2CCOC2CNC(=O)C(=O)NCCc2c[nH]c3ccccc23)cc1` (configuration not stated) the inhibition was 4.5% (inactive). In the case of `O=C1C=CC(=O)N1Cc1ccccc1`, the inhibition is reported as 4.8% (inactive). With `CCN(CC)S(=O)(=O)c1ccc(Cl)c(NC(=O)c2ccccc2C)c1` the inhibition was 4.8% (inactive). `COc1ccc(-c2nnc(-c3ccc(OCC(C)C)cc3)o2)cc1` was tested, and the inhibition was 4.6% (inactive). With `O=C(Nc1ccc(N2CCOCC2)cc1)c1ccc([N+](=O)[O-])cc1` the inhibition was 14.4% (inactive). In the case of `O=C(Nc1ccnn1C1CCN(Cc2ccc(OC(F)F)cc2)CC1)C1CCCC1`, the inhibition is reported as 9.2% (inactive). For `N=C1/C(=C\c2ccc(-c3cccc(Cl)c3)o2)C(=O)N=C2SC=C(c3ccccc3)N12`, the inhibition was -1.6% (inactive). For `CCc1nnc(NS(=O)(=O)c2ccc(NC(=S)NC(=O)/C=C/c3ccccc3)cc2)s1`, the inhibition was -2.9% (inactive). With `O=C(CCc1nnc2n(Cc3ccc(F)cc3)c(=O)c3ccccc3n12)NCCCN1CCOCC1` the inhibition was -5.8% (inactive). For `Cc1ccsc1-c1nc(C(N)=O)c2[nH]c(=O)n(-c3ccc(Cl)cc3)c2n1`, the inhibition was -1.2% (inactive). `O=c1[nH]cnc2sc3c(c12)CN(Cc1ccccc1)CC3` was tested, and the inhibition was -2.4% (inactive). With `CCCOc1ccc([C@@H]2C3CN(C(=O)OCC)CC=C3C(C#N)=C(N)C2(C#N)C#N)cc1OC` (some centres not stated) the inhibition was 16.5% (inactive). `Cc1ccc(/C=C(/C#N)C(=O)NC(C)c2ccccc2)o1` (configuration not stated) was tested, and the inhibition was -7.7% (inactive). With `CN(C)c1nc(N2CCN(c3ccccc3)CC2)c(C#N)c(=O)o1` the inhibition was 16.3% (inactive). `CCOC(=O)C1=C(Cc2ccc(F)cc2)C(=O)c2ccccc2C1=O` was tested, and the inhibition was 11.7% (inactive). `COc1ccc(-c2nc(-c3cccc(C)c3)nc(Cl)c2C#N)cc1` was tested, and the inhibition was 13.1% (inactive). `CC1=C(C(=O)Nc2ccccc2C(=O)N2CCC(C)CC2)SCCO1` was tested, and the inhibition was -12.3% (inactive). In the case of `Cc1c(NC(=S)N/N=C/c2ccc(N(C)C)cc2)c(=O)n(-c2ccccc2)n1C`, the inhibition is reported as 5.5% (inactive). For `COc1ccc(/C=C2\SC(=S)N(CCCC(=O)Nc3ccc(C(=O)O)cc3)C2=O)cc1OC`, the inhibition was 30% (inactive). `Cc1cc(/C=C(\C#N)c2nc3ccccc3[nH]2)c(C)n1C` was tested, and the inhibition was -1.1% (inactive). In the case of `O=S(=O)(NN1CCOCC1)c1cc(Cl)cc(Cl)c1O`, the inhibition is reported as -8.3% (inactive). `COc1ccc(OC)c(NC(=O)C2CCN(S(=O)(=O)c3cccs3)CC2)c1` was tested, and the inhibition was 4.3% (inactive). In the case of `COc1cc(/C=N/NC(=O)CC2(C)OCCCO2)ccc1OCc1ccc(Cl)cc1Cl`, the inhibition is reported as 10.6% (inactive). With `CC(C)CNS(=O)(=O)c1ccc2c(c1)OCCO2` the inhibition was 13.4% (inactive). With `CCOCC(O)CS(=O)(=O)c1ccccn1` (configuration not stated) the inhibition was -4.6% (inactive). In the case of `CC(NC(=O)CN1CCCC1)C12CC3CC(CC(C3)C1)C2` (configuration not stated), the inhibition is reported as 1.4% (inactive). In the case of `CCc1ccc(C(C)NC(=O)c2ccc3c(c2)OCO3)cc1` (configuration not stated), the inhibition is reported as -12.5% (inactive). `COc1cccc(N2C(=O)CC(NNC(=O)c3cccs3)C2=O)c1` (configuration not stated) was tested, and the inhibition was -15.4% (inactive). In the case of `COc1ccc(NC(=O)/C(Cl)=C(/Cl)S(=O)Cc2ccccc2Cl)cn1` (configuration not stated), the inhibition is reported as 115% (active). For `O=C(NN1CCOCC1)c1ccccc1Br`, the inhibition was 2.6% (inactive). In the case of `Cc1ccc(-c2c(C(=O)N/N=C/c3ccc(C)o3)nnn2-c2nonc2N)cc1`, the inhibition is reported as 9.3% (inactive). In the case of `O=Cc1[nH]c2ccccc2c1N(C(=O)CCl)c1ccc([N+](=O)[O-])cc1`, the inhibition is reported as 80.7% (active). `C#CCOCCOCCOCCNc1nc(N2CCN(C(=O)[C@H]([C@@H](C)CC)n3cc(CCCN=C(N)N)nn3)CC2)nc(N2CCN(C(=O)[C@H](Cc3ccc(O)cc3)n3cc(CCO)nn3)CC2)n1` was tested, and the inhibition was -6.4% (inactive). `Nc1nonc1-n1nnc(C(=O)N/N=C/c2ccc(OCc3ccc(F)cc3)cc2)c1COc1ccccc1` was tested, and the inhibition was 5.9% (inactive). For `Cc1ccc(F)cc1NC(=O)CSc1nc(Nc2ccccc2)nc(N2CCOCC2)n1`, the inhibition was 17.7% (inactive). For `COc1ccc2nc(N=NC3=C(O)CC(C)(C)CC3=O)sc2c1`, the inhibition was 0.7% (inactive). `COc1ccc(/C=C2\SC(=S)N(CCC(=O)Nc3cccc(C(=O)O)c3)C2=O)cc1` was tested, and the inhibition was 2.8% (inactive). In the case of `COc1ccc(NC(=O)COC(=O)C2CC(=O)N(c3ccc(C)cc3)C2)cc1` (configuration not stated), the inhibition is reported as -10.1% (inactive). `CC(C)NC(=O)/C(C#N)=C\c1ccc(N(C)C)o1` was tested, and the inhibition was 50% (active). `O=C1Oc2ccccc2C(=O)/C1=C/N1CCN(c2ccccc2F)CC1` was tested, and the inhibition was -6.9% (inactive). `C=CCN1C(=O)/C(=C/C=C2/N(CC)c3ccc(S(=O)(=O)N(C)C)cc3N2CC)SC1=S` was tested, and the inhibition was 9.4% (inactive). With `Fc1ccc(-[n+]2nc(Nc3ccccc3)sc2-c2ccc(OCc3ccccc3)cc2)cc1` the inhibition was 8.3% (inactive). For `Fc1cccc(Cl)c1CSc1ccc(-c2cccnc2)nn1`, the inhibition was 5.4% (inactive). `Cc1nc(CC(=O)O)c(-c2ccccc2)s1` was tested, and the inhibition was -2.4% (inactive). In the case of `C=CCCCCCCCCc1nc(=S)[nH][nH]1`, the inhibition is reported as -18.8% (inactive). For `COCC(C)NC(=S)Nc1ccccc1[N+](=O)[O-]` (configuration not stated), the inhibition was -3.3% (inactive). For `CCc1cccc2c(C(=O)C(F)(F)F)cn(CC(=O)N3CCOCC3)c12`, the inhibition was 7.2% (inactive). `CCN1C(=O)/C(=C/C=C2\N(CC)c3cc(S(=O)(=O)N(C)C)ccc3N2c2ccccc2)SC1=S` was tested, and the inhibition was 62% (active). For `COc1ccccc1OCCNC(=O)Nc1cc(F)c(F)cc1Cl`, the inhibition was 3.6% (inactive). `COc1ccc(S(=O)(=O)N2CCN(c3ccccn3)CC2)cc1OC` was tested, and the inhibition was 2.6% (inactive). `CC(C)(C)NC(=O)CN(C(=O)C(=O)Nc1ccc2c(c1)OCCO2)C1CCCC1` was tested, and the inhibition was 15.5% (inactive). With `O=c1ccc2cc3c4c(c2o1)CCCN4CCC3` the inhibition was 22.1% (inactive).
